# Where “and” joins values, the source holds several entries; their conditions need not be identical. Equal values may be shown once. Hit rate of the full screen: of about 5,500 compounds, about 2,000 (36%) were called active. Another 18% or so got no clear call; they are omitted. This is one part of the list. A number with no mark means an inactive call. Cut-off read from the data, not from the text of the source: active = normalized growth mostly below about 0.91 (no sharp cut-off); inconclusive = no clear call, values can overlap the other calls; inactive = mostly above about 0.92.
# Assay: chemical genetic growth profiling, strain panel (AID 1159580);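 note: tested at 20 µM; growth read once vehicle control cultures reached saturation at 30 °C; 1 = growth at the plate median or of vehicle wells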
# Conditions: S. cerevisiae deletion strains, growth OD
smiles,measurement,setting,value
C=C(C)c1cc2cc(C(C)=O)c(O)cc2o1,normalized growth,"locus YAL013W, strain DEP1, stronger effect = lower value",0.948
same,normalized growth,"locus YAL021C, strain ccr4, stronger effect = lower value",0.981
same,normalized growth,"locus YAL026C, strain drs2, stronger effect = lower value",0.985
same,normalized growth,"locus YAL030W, strain snc1, stronger effect = lower value",0.974
same,normalized growth,"locus YBL061C, strain skt5, stronger effect = lower value",0.97
same,normalized growth,"locus YBR009C, strain hhf1, stronger effect = lower value",0.927
same,normalized growth,"locus YBR021W, strain FUR4, stronger effect = lower value",1.11
same,normalized growth,"locus YBR023C, strain chs3, stronger effect = lower value",0.94
same,normalized growth,"locus YBR171W, strain sec66, stronger effect = lower value",0.952
same,normalized growth,"locus YBR229C, strain ROT2, stronger effect = lower value",0.91 (active)
same,normalized growth,"locus YBR231C, strain swc5, stronger effect = lower value",0.961
same,normalized growth,"locus YBR279W, strain paf1, stronger effect = lower value",0.966
same,normalized growth,"locus YCL011C, strain gbp2, stronger effect = lower value",0.943
same,normalized growth,"locus YCL016C, strain dcc1, stronger effect = lower value",0.921
same,normalized growth,"locus YCL029C, strain bik1, stronger effect = lower value",0.961
same,normalized growth,"locus YCL069W, strain vba3, stronger effect = lower value",0.964
same,normalized growth,"locus YCR088W, strain abp1, stronger effect = lower value",0.965
same,normalized growth,"locus YDL005C, strain med2, stronger effect = lower value",0.991
same,normalized growth,"locus YDL035C, strain GPR1, stronger effect = lower value",0.93
same,normalized growth,"locus YDL040C, strain nat1, stronger effect = lower value",0.974
same,normalized growth,"locus YDL074C, strain BRE1, stronger effect = lower value",0.924
same,normalized growth,"locus YDL101C, strain DUN1, stronger effect = lower value",0.959
same,normalized growth,"locus YDL185W, strain tfp1, stronger effect = lower value",0.895 (active)
same,normalized growth,"locus YDL192W, strain arf1, stronger effect = lower value",0.893 (active)
same,normalized growth,"locus YDR001C, strain nth1, stronger effect = lower value",0.972
same,normalized growth,"locus YDR069C, strain doa4, stronger effect = lower value",0.998
same,normalized growth,"locus YDR101C, strain arx1, stronger effect = lower value",0.873 (active)
same,normalized growth,"locus YDR137W, strain rgp1, stronger effect = lower value",0.854
same,normalized growth,"locus YDR150W, strain NUM1, stronger effect = lower value",0.965
same,normalized growth,"locus YDR159W, strain sac3, stronger effect = lower value",0.992
same,normalized growth,"locus YDR162C, strain NBP2, stronger effect = lower value",0.926
same,normalized growth,"locus YDR195W, strain ref2",1.2 [resistant] (active)
same,normalized growth,"locus YDR297W, strain sur2, stronger effect = lower value",0.991
same,normalized growth,"locus YDR318W, strain mcm21, stronger effect = lower value",0.928
same,normalized growth,"locus YDR334W, strain swr1, stronger effect = lower value",0.983
same,normalized growth,"locus YDR335W, strain msn5, stronger effect = lower value",0.965
same,normalized growth,"locus YDR388W, stronger effect = lower value",0.947
same,normalized growth,"locus YDR392W, strain spt3, stronger effect = lower value",0.672 (active)
same,normalized growth,"locus YDR502C, strain sam2, stronger effect = lower value",0.968
same,normalized growth,"locus YEL003W, strain gim4, stronger effect = lower value",0.973
same,normalized growth,"locus YEL037C, strain rad23, stronger effect = lower value",0.979
same,normalized growth,"locus YEL061C, strain CIN8 (second series), stronger effect = lower value",0.958
same,normalized growth,"locus YEL061C, strain CIN8, stronger effect = lower value",0.94
same,normalized growth,"locus YER015W, strain faa2, stronger effect = lower value",0.958
same,normalized growth,"locus YER016W, strain bim1, stronger effect = lower value",0.975
same,normalized growth,"locus YER110C, stronger effect = lower value",0.894 (active)
same,normalized growth,"locus YER111C, strain swi4, stronger effect = lower value",0.97
same,normalized growth,"locus YER155C, strain BEM2 (second series), stronger effect = lower value",0.615 (active)
same,normalized growth,"locus YER155C, strain BEM2, stronger effect = lower value",0.967
same,normalized growth,"locus YER167W, strain BCK2, stronger effect = lower value",0.904
same,normalized growth,"locus YFR010W, strain ubp6, stronger effect = lower value",1
same,normalized growth,"locus YGL078C, strain dbp3, stronger effect = lower value",0.962
same,normalized growth,"locus YGL086W, strain mad1, stronger effect = lower value",0.928 (active)
same,normalized growth,"locus YGL167C, strain pmr1, stronger effect = lower value",0.956
same,normalized growth,"locus YGL173C, strain kem1, stronger effect = lower value",0.971
same,normalized growth,"locus YGL227W, strain vid30, stronger effect = lower value",0.967
same,normalized growth,"locus YGL240W, strain doc1, stronger effect = lower value",0.829 (active)
same,normalized growth,"locus YGL248W, strain PDE1, stronger effect = lower value",0.967
same,normalized growth,"locus YGL253W, strain hxk2, stronger effect = lower value",0.977
same,normalized growth,"locus YGR135W, strain pre9, stronger effect = lower value",0.971
same,normalized growth,"locus YGR252W, strain gcn5, stronger effect = lower value",0.916
same,normalized growth,"locus YHR013C, strain ard1, stronger effect = lower value",0.94
same,normalized growth,"locus YHR027C, strain rpn1, stronger effect = lower value",0.992
same,normalized growth,"locus YHR030C, strain SLT2, stronger effect = lower value",0.954 and 0.925
same,normalized growth,"locus YHR079C, strain IRE1 (second series), stronger effect = lower value",0.93
same,normalized growth,"locus YHR079C, strain IRE1, stronger effect = lower value",0.909
same,normalized growth,"locus YHR094C, strain hxt1, stronger effect = lower value",0.917 (active)
same,normalized growth,"locus YHR129C, strain ARP1, stronger effect = lower value",0.953
same,normalized growth,"locus YHR142W, strain chs7, stronger effect = lower value",0.907
same,normalized growth,"locus YHR200W, strain rpn10, stronger effect = lower value",0.883 (active)
same,normalized growth,"locus YIL066C, strain RNR3, stronger effect = lower value",0.919
same,normalized growth,"locus YIL073C, strain SPO22, stronger effect = lower value",0.899
same,normalized growth,"locus YIL125W, strain kgd1, stronger effect = lower value",0.934
same,normalized growth,"locus YIR030C, strain dcg1, stronger effect = lower value",0.929
same,normalized growth,"locus YJL092W, strain hpr5, stronger effect = lower value",0.973
same,normalized growth,"locus YJL095W, strain BCK1 (second series), stronger effect = lower value",0.974
same,normalized growth,"locus YJL095W, strain BCK1, stronger effect = lower value",0.95 and 0.932
same,normalized growth,"locus YJL115W, strain asf1, stronger effect = lower value",0.983
same,normalized growth,"locus YJL129C, strain trk1, stronger effect = lower value",0.926
same,normalized growth,"locus YJL134W, strain LCB3, stronger effect = lower value",0.951
same,normalized growth,"locus YJL154C, strain vps35, stronger effect = lower value",0.983
same,normalized growth,"locus YJL164C, strain tpk1, stronger effect = lower value",0.932
same,normalized growth,"locus YJL166W, strain qcr8, stronger effect = lower value",0.945
same,normalized growth,"locus YJL168C, strain set2, stronger effect = lower value",0.929 (active)
same,normalized growth,"locus YJL187C, strain SWE1 (second series), stronger effect = lower value",0.958

# — PubChem BioAssay AID1159580 (chemical genetic matrix, 2015)
